# In the library only some 19% were active in any assay of this set; here they are far more common.
# HT1080 IDH1KD tx: HT-1080 IDH1 knockdown cell toxicity (counter line). Potency, µM (top dose mostly 46.1 µM), for the others: top-dose activity, negative = toxicity, most hits filed as cytotoxic. 360,000 tested, 2% active. HT-1080 IDH1 knockdown viability, ATP luminescence, 48 h;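 note: 0% = DMSO wells and -100% = cell-free medium wells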
#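 IDH1KD HT-1080 cells, 750/well, RPMI + 5% FBS; compound pinned after 2 h settling; 48 h, 37 °C; CellTiter-Glo luminescence; % activity normalised to DMSO and no-cell wells; curves fitted, classed by r2 and efficacy.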
# TDP1 cell noCPT: qHTS for Inhibitors of human tyrosyl-DNA phosphodiesterase 1 (TDP1): qHTS in cells in absence of CPT. DT40 Tdp1-/- hTDP1 cells, no CPT, ATP luminescence, 48 h. Potency, µM (series often up to 46.2 µM), inactives show at the highest dose activity change, negative = growth inhibition, most hits filed as inhibitors. 420,000 tested, 15% active. AID 686978, 2013; note: nearly all actives have a fitted effect of over 55% in size
#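 Chicken DT40 Tdp1-/- cells complemented with human TDP1, screened without camptothecin (DMSO vehicle only), 400 cells/well. Compounds pin-transferred, cells incubated at 37 °C for at least 48 hr. Growth read as ATP-dependent luminescence (CellTiter-Glo, 30 min at RT).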
# DT40 TDP1 CPT: DT40-hTDP1 cell growth loss with CPT; chicken DT40 Tdp1-/-;hTDP1 cells + 20 nM CPT, ATP luminescence, 48 h; Potency, µM (highest dose often 46.2 µM), without a hit: at the top dose activity change, negative = growth inhibition, usual class: inhibitors; 420,000 tested, 12% active; note: nearly all actives have a fitted effect of over 55% in size
#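 Chicken DT40 Tdp1-/- cells stably complemented with human TDP1 were seeded at 400 cells/well in medium containing 20 nM camptothecin, exposed to pin-transferred compounds, and grown at 37 °C for at least 48 hr. Viability was read as ATP luminescence.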
# KB-V1 cytotox: KB-V1 MDR subline cytotoxicity; Potency, µM (highest dose often 46.1 µM), hits mostly cytotoxic; 400,000 tested, 3.4% active; KB-V1 MDR cells viability, CellTiter-Glo, 72 h; note: nearly all actives have a fitted effect of over 60% in size
#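 Potencies derive from concentration-effect curves fitted to normalized luminescence (CellTiter-Glo) of KB-V1 cells treated for 72 h at 37 degrees C in phenol-red-free DMEM containing 10% FBS.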
# HT1080NT lethal: kills 2HG-producing HT-1080-NT fibrosarcoma cells. 360,000 tested, 1.6% active. Potency, µM (highest dose often 46.1 µM), without a hit: at the top dose activity, negative = less viability, hits mostly cytotoxic. HT-1080-NT fibrosarcoma viability, CellTiter-Glo ATP luminescence, 48 h. AID 686970;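 note: NT is the 2HG producing partner of a matched IDH1 knockdown line; 0% = DMSO-treated cells and -100% = media-only wells without cells; nearly all actives have a fitted effect of over 55% in size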
#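 Viability by CellTiter-Glo luminescence after 48 h compound exposure at 37C of HT-1080-NT cells (750/well, RPMI, 5% FBS). % activity scaled between DMSO wells and medium-only wells, then curve-fitted and categorized by curve class.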
# KB-3-1 tox: kills parental KB-3-1 adenocarcinoma cells. KB-3-1 viability, CellTiter-Glo ATP luminescence, 72 h. Potency, µM (titrated, usually from 46.1 µM), hits mostly cytotoxic. 400,000 tested, 1.4% active; note: nearly all actives have a fitted effect of over 60% in size
#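 Luminescent ATP read-out (CellTiter-Glo) measures survival of drug-naive KB-3-1 cells after 72 h compound exposure at 37 °C. Titration series was screened from lowest to highest concentration, with DMSO vehicle plates as background controls.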
# Starred values were filed as active, the others as inactive; i = inactive; ? = inconclusive; nt = not tested or not shown; ! = not active in a repeat. Calls come from the whole dose curve; as a rule, active = well fitted curve in the direction sought with a large enough effect; inconclusive = small, poorly fitted or top-dose-only effect, or another doubt; inactive = no such curve, though single readings can be large; an effect the other way counts as inactive or inconclusive. Unless noted, % is set by controls: 0 for no effect and ±100 for the full control effect; potency is the fitted concentration of half-maximal effect.
SMILES,HT1080 IDH1KD tx,TDP1 cell noCPT,DT40 TDP1 CPT,KB-V1 cytotox,HT1080NT lethal,KB-3-1 tox
CCc1nn(CC(=O)N2CCN(c3cccc(C)c3C)CC2)c(=O)c2cc3sccc3n12,nt,-3%,-6%,nt,nt,nt
Cc1ccc(C(=O)N2CCN(c3cccc(Cl)c3)CC2)cc1C,?,26µM*,?,?,?,?
CCC(C)n1c(SCC(=O)Nc2ccccc2C(F)(F)F)nc2ccsc2c1=O (configuration not stated),-20%,-20%,-19%,23µM*,-26%,i
CC1=C(C(=O)OC2CCCC2)C(c2ccccc2C(F)(F)F)CC(=O)N1 (configuration not stated),nt,15µM*,18µM*,i,nt,i
Cc1ccc(-c2nc3c4ccccc4ccn3c2Cc2cccc(Cl)c2)cc1,?,?,?,i,?,i
COc1ccc(C2NC(=O)NC(C)=C2C(=O)OC2CCCC(C)C2)cc1 (configuration not stated),-16%,?,?,i,-14%,i
Cc1ccc(-c2ccc(CCC(=O)O)n2-c2ccc(C(C)C)cc2)cc1,nt,-18%,?,i,nt,i
O=C(Cn1cc(S(=O)(=O)Cc2ccccc2Cl)c2ccccc21)NCc1ccccc1Cl,nt,?,?,i,nt,i
Cc1ccnc(NC(=O)c2cccc(S(=O)(=O)N3CCCc4ccccc43)c2)c1,-4%,21µM*,21µM*,i,-5%,?
Cn1nc(-c2ccccc2F)c2cc(C(=O)Nc3ccc4c(c3)OCCO4)sc21,?,21µM*,?,?,-13%,?
CCn1c(SCC(=O)NCc2ccco2)nnc1-c1ccc(N(C)C)cc1,nt,-17%,-11%,i,nt,i
CC(Sc1nccn1C)C(=O)Nc1ccccc1C#N (configuration not stated),nt,nt,nt,i,nt,i
Cc1cccc2sc(N(Cc3cccnc3)C(=O)c3cccs3)nc12,nt,-16%,-7%,nt,nt,nt
CCCNC(=O)C1(C)CCCN(CCC(=O)c2ccccc2)C1 (configuration not stated),?,7.3µM*,5.8µM*,i,?,i
COC(=O)c1cc(Br)ccc1NC(=O)CSCc1c(C)noc1C,0%,?,?,i,-1%,i
COc1ccc(C2=C(Nc3ccc(C)cc3C)c3ccccc3C2=O)cc1,nt,?,13µM*,i,nt,i
Nc1ccc2nc(-c3ccc(O)cc3)sc2c1,nt,21µM*,21µM*,i,nt,?
CCN(c1cccc(C)c1)S(=O)(=O)c1ccc2c(c1)CCN2C(C)=O,?,16µM*,?,23µM*,?,?
Cc1ccc(Cl)cc1N1CCN(C(=O)CN2C(=O)COc3ccc(S(=O)(=O)N4CCCCCC4)cc32)CC1,nt,nt,nt,26µM*,nt,?
O=C1NN(c2ccccc2)C(=O)/C1=C\c1coc2ccc(O)cc2c1=O,?,21µM*,16µM*,i,-13%,i
O=C(NCCC1CCCCN1S(=O)(=O)c1ccc(Cl)cc1)C(=O)NCc1cccnc1 (configuration not stated),-10%,?,?,i,-4%,i
Cc1ccc(C(=O)Nc2ccc3c(c2)N(C)C(=O)c2ccccc2S3)cc1F,nt,0.82µM*,1µM*,6.5µM*,nt,8.2µM*
CCOC(=O)c1ccc(NS(=O)(=O)c2ccc3c(c2)n(C)c(=O)n3C)cc1,-18%,18µM*,21µM*,i,-5%,?
C=CCN1C(=O)CSc2ccc(C(=O)NC3CCCCC3)cc21,-9%,?,?,i,-9%,i
Cc1ccc(NC(=O)C(=O)NCc2ccc(/C=C(/C#N)C(=O)NCc3cccnc3)o2)cc1,-27%,-22%,?,?,0%,i
SMILES,HT1080 IDH1KD tx,TDP1 cell noCPT,DT40 TDP1 CPT,KB-V1 cytotox,HT1080NT lethal,KB-3-1 tox
CCCCCc1c(C)nc(Nc2nc(C)c3cc(OC)ccc3n2)[nH]c1=O,15%,16µM*,13µM*,i,?,i
Cc1cccc(C)c1C(O)c1ncc(-c2cccc(C(F)(F)F)c2)[nH]1 (configuration not stated),?,?,?,i,?,i
CC(C)Cc1ccc(CN2CCCC(NC(=O)c3ccoc3)C2)cc1 (configuration not stated),-7%,13µM*,12µM*,nt,0%,nt
CCOc1cc(/C=N\NC(=O)c2ccc(NC(=O)C(C)(C)C)cc2)ccc1OC(=O)c1cccc(C)c1,?,8.2µM*,12µM*,?,-19%,i
CCc1cccc(C)c1Nc1c(-c2ccsc2)nc2ncccn12,nt,7.3µM*,5.8µM*,i,nt,i
CC(C)c1cc(C(=O)N2CCCC(CCC(=O)NCc3ccccc3F)C2)n(C)n1 (configuration not stated),-12%,13µM*,?,9.2µM*,-8%,?
Cc1ccc(C(NC(=O)Nc2ccccn2)C(Cl)(Cl)Cl)cc1F (configuration not stated),13%,21µM*,?,i,6%,i
CCOc1cccc(C2c3c(oc4ccc(F)cc4c3=O)C(=O)N2CCOC)c1 (configuration not stated),nt,-4%,5%,nt,nt,nt
Cc1cccc(OCC(=O)N/N=C/c2ccc3c(c2)OCO3)c1,-1%,-17%,1%,i,1%,i
COc1cc(/C=C/CN2CCN(Cc3ccc(C)o3)C(CCO)C2)ccc1O (configuration not stated),-13%,-11%,-5%,i,-3%,i
O=C(O)CCCN1C(=O)C2C3CCC(C3)C2C1=O (configuration not stated),2%,1%,?,?,1%,i
CC(C)(C)C1CCc2c(C(=O)N/N=C/c3cccs3)csc2C1 (configuration not stated),13%,?,14µM*,?,7%,i
CCCc1ncc(CN2CCCCC2C(=O)Nc2ccc(Oc3ccccc3)nc2)cn1 (configuration not stated),-2%,-21%,-25%,nt,2%,nt
CCOC(=O)N1CCC2(CC1)OC(=O)C(C)=C2C(=O)NCc1ccccc1OC,nt,?,-33%,i,nt,i
CCc1ccc(CCC(=O)Nc2ccc(OC)cc2)o1,?,-25%,-14%,i,-27%,i
